Test in all cases: NCI-60 one-dose screen, 48 h (100 = growth as untreated, 0 = no growth, -100 = all killed)
One assay deals with MOLT-4 leukemia. The note with it: 10 µM.
The test system of the next assay is SR leukemia. The note with it: 10 µM.
Another assay concerns RPMI-8226 leukemia. The note with it: 10 µM.
A further assay relates to OVCAR-8 ovarian. The note with it: 10 µM.
The next assay has as its system OVCAR-5 ovarian. The note with it: 10 µM.
Another assay concerns OVCAR-4 ovarian. The note with it: 10 µM.
The next assay concerns SK-OV-3 ovarian. The note with it: 10 µM.
In a further assay the test system is IGROV1 ovarian. The note with it: 10 µM.
The next assay deals with OVCAR-3 ovarian. The note with it: 10 µM.
The test system of another assay is HS 578T breast. The note with it: 10 µM.
For the next assay, the system named is NCI/ADR-RES ovarian. The note with it: 10 µM.
The test system of another assay is T-47D breast. The note with it: 10 µM.
A further assay has as its system BT-549 breast. The note with it: 10 µM.
A further assay has as its system MDA-MB-435 melanoma. The note with it: 10 µM.
Another assay deals with SW-620 colon. The note with it: 10 µM.
The subject of a further assay is MCF7 breast. The note with it: 10 µM unless noted.
For a further assay, the system named is HCT-116 colon. The note with it: 10 µM.
The test system of another assay is HCC-2998 colon. The note with it: 10 µM.
A further assay deals with KM12 colon. The note with it: 10 µM.

Several values for one entry are separate records, joined by “and”; a condition that tells them apart may be missing. Equal entries are not always repeated. The panel holds about 83,000 compounds, 20% with a hit somewhere; the sample as a whole holds those more often.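 In brief: 96-well plates, 48 h treatment, single concentration, percent growth endpoint.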 Activity calls are given as the source filed them. How the source made its calls: active means growth percent below 10; inactive means the rest.

With `COc1cc(/C=C(/C)[N+](=O)[O-])ccc1O`, the growth in the assay with MOLT-4 leukemia was -3.07% (active) and 1.18% (active); in the assay on SR leukemia it was -14.7% (active) and -4.36% (active); in the assay with RPMI-8226 leukemia, -21.5% (active); with OVCAR-8 ovarian it was 37.5% (inactive) and 27.1% (inactive); with OVCAR-5 ovarian, 83.5% (inactive) and 60.3% (inactive); in the assay on OVCAR-4 ovarian, 50.6% (inactive). Also, the growth with SK-OV-3 ovarian was 92.5% (inactive) and 90.2% (inactive); in the assay with IGROV1 ovarian, 26.4% (inactive) and 21.3% (inactive); in the assay on OVCAR-3 ovarian, -76.2% (active) and -89.3% (active); in the assay on HS 578T breast, 48.5% (inactive) and -8.96% (active); in the assay on NCI/ADR-RES ovarian it was 62.4% (inactive) and -17.5% (active); in the assay with T-47D breast, -22.6% (active) and -40.3% (active). The growth with BT-549 breast is 79.5% (inactive) and 95.1% (inactive); with MDA-MB-435 melanoma, 6.19% (active); with SW-620 colon it was -68% (active) and -56.1% (active); in the assay with MCF7 breast, 9.25% (active) and 1.76% (active); in the assay on HCT-116 colon, -56% (active) and -35.4% (active); in the assay with HCC-2998 colon, 30.3% (inactive) and 87.3% (inactive). In addition, in the assay on KM12 colon, the growth was 59.9% (inactive) and 41.9% (inactive).

Regarding `Cc1ccc(C(=O)C2C(c3ccccc3)N2C2CCCCC2)cc1` (stereo not drawn), the growth in the assay with MOLT-4 leukemia was 94.9% (inactive) and 93.3% (inactive); with SR leukemia it was 94.4% (inactive) and 97.4% (inactive); with RPMI-8226 leukemia, 78.5% (inactive) and 94.1% (inactive); in the assay on OVCAR-8 ovarian, 103% (inactive) and 101% (inactive); in the assay on OVCAR-5 ovarian it was 97.4% (inactive) and 95.9% (inactive); with OVCAR-4 ovarian, 98.4% (inactive) and 87.2% (inactive). Moreover, the growth in the assay with SK-OV-3 ovarian is 102% (inactive) and 96.2% (inactive); in the assay on IGROV1 ovarian it was 119% (inactive) and 92.4% (inactive); in the assay with OVCAR-3 ovarian it was 114% (inactive) and 108% (inactive); with HS 578T breast, 102% (inactive) and 97.1% (inactive); in the assay with NCI/ADR-RES ovarian, 103% (inactive) and 99.7% (inactive); in the assay with T-47D breast, 87.8% (inactive) and 89.7% (inactive). In addition, the growth was 104% (inactive) and 105% (inactive) in the assay on BT-549 breast; 95% (inactive) and 88.3% (inactive) with MDA-MB-435 melanoma; 106% (inactive) and 95.2% (inactive) in the assay with SW-620 colon; 97% (inactive) and 94.2% (inactive) with MCF7 breast; 92.5% (inactive) and 75.3% (inactive) in the assay with HCT-116 colon; 114% (inactive) and 113% (inactive) with HCC-2998 colon. For the same molecule, the growth with KM12 colon was 111% (inactive) and 100% (inactive).

As to `Cc1cc(C)c(C[N+](C)(C)C)c(C)c1C`, the growth in the assay with MOLT-4 leukemia is 3.91% (active); with SR leukemia it was 7.44% (active); in the assay with RPMI-8226 leukemia it was -18.4% (active); with OVCAR-8 ovarian, 6.43% (active); in the assay on OVCAR-5 ovarian, 10.1% (inactive); with OVCAR-4 ovarian, 8.09% (active). Also, the growth in the assay on SK-OV-3 ovarian was 7.37% (active); in the assay with IGROV1 ovarian, 7.5% (active); with OVCAR-3 ovarian, 11.4% (inactive); in the assay on HS 578T breast it was 0.977% (active); in the assay on NCI/ADR-RES ovarian, 4.96% (active); with T-47D breast, -0.376% (active). Moreover, the growth in the assay on BT-549 breast was 7.59% (active); with MDA-MB-435 melanoma, 9.06% (active); with SW-620 colon, 8.53% (active); with MCF7 breast it was -10.7% (active); with HCT-116 colon, 7.93% (active); in the assay on KM12 colon, 7.87% (active).

Take `COc1ccc(/C=C(\C)[N+](=O)[O-])cc1OC`: the growth in the assay with MOLT-4 leukemia was -25% (active); in the assay with SR leukemia it was -17.4% (active); in the assay on RPMI-8226 leukemia, -20.2% (active); with OVCAR-8 ovarian, -27.8% (active); with OVCAR-5 ovarian it was 67.8% (inactive); in the assay on OVCAR-4 ovarian it was 17.2% (inactive). For the same molecule, the growth was 104% (inactive) in the assay on SK-OV-3 ovarian; -18.5% (active) with IGROV1 ovarian; -76.3% (active) with OVCAR-3 ovarian; 65.7% (inactive) in the assay with HS 578T breast; 90.5% (inactive) in the assay on NCI/ADR-RES ovarian; -21.6% (active) with T-47D breast. In addition, the growth is -29.7% (active) in the assay with BT-549 breast; -59.1% (active) with MDA-MB-435 melanoma; -42.4% (active) in the assay on SW-620 colon; -34.6% (active) with MCF7 breast; -28.9% (active) in the assay on HCT-116 colon; 94.3% (inactive) in the assay with HCC-2998 colon. Besides, the growth in the assay with KM12 colon was 54.6% (inactive).

Turning to `O=C1C(=O)c2ccccc2-c2ccccc21`, the growth is -26.9% (active) with MOLT-4 leukemia; 0.843% (active) in the assay on SR leukemia; -32.7% (active) with RPMI-8226 leukemia; -97.6% (active) with OVCAR-8 ovarian; -63.8% (active) in the assay on OVCAR-5 ovarian; -100% (active) with OVCAR-4 ovarian. The growth in the assay with SK-OV-3 ovarian was 93.7% (inactive); in the assay with IGROV1 ovarian it was -61.7% (active); in the assay with OVCAR-3 ovarian, -91% (active); with HS 578T breast it was -20.1% (active); in the assay on NCI/ADR-RES ovarian, -41.5% (active); with T-47D breast, -50% (active). Further, the growth is -75% (active) in the assay on BT-549 breast; -97.9% (active) in the assay on MDA-MB-435 melanoma; -63.3% (active) in the assay on SW-620 colon; -66.4% (active) in the assay on MCF7 breast; -81.5% (active) with HCT-116 colon; -35.4% (active) in the assay with HCC-2998 colon. The growth in the assay with KM12 colon is -84.5% (active).

As for `ClCc1ccc2ccccc2n1`, the growth in the assay on MOLT-4 leukemia was 81.3% (inactive); in the assay with SR leukemia, 88.2% (inactive); in the assay with RPMI-8226 leukemia, 98.6% (inactive); in the assay with OVCAR-8 ovarian, 101% (inactive); in the assay on OVCAR-5 ovarian, 83.4% (inactive); with OVCAR-4 ovarian it was 101% (inactive). For the same molecule, the growth with SK-OV-3 ovarian is 113% (inactive); in the assay on IGROV1 ovarian, 78.2% (inactive); in the assay on OVCAR-3 ovarian it was 99% (inactive); with HS 578T breast, 97.4% (inactive); in the assay with NCI/ADR-RES ovarian it was 98.4% (inactive); with T-47D breast it was 87% (inactive). The growth with BT-549 breast was 102% (inactive); in the assay on MDA-MB-435 melanoma, 93.9% (inactive); in the assay on SW-620 colon, 114% (inactive); with MCF7 breast, 103% (inactive); in the assay on HCT-116 colon it was 91.1% (inactive); with HCC-2998 colon it was 105% (inactive). Besides, the growth in the assay on KM12 colon was 103% (inactive).

For the origin of these results see PubChem BioAssay (NCI).
